High-throughput results as filed in PubChem.
This is a sample that favours compounds with a hit; in the whole collection about 6.5% have one here.
Lassa entry inh: inhibitors of Lassa virus binding or cell entry. Potency, µM (titrated, usually from 37.9 µM), actives largely listed as inhibitors. Lassa virus pseudotype entry inhibition, cell reporter. 1.2% of 300,000 active. AID 540256; calls by dose curve; tested in HEK293 cells; note: nearly all actives have a fitted effect of over 50% in size
HCMV antiviral: human cytomegalovirus inhibition. HFF cells, HCMV-luciferase reporter, 72 h; stronger effect = lower value. activity change, negative = inhibition, % at 57.5 µM. 4.5% of 410,000 active; in the data active = activity change below about -60%; inconclusive = no clear call, values can overlap the other calls; inactive = above about -39%
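Two compound doses tested in HFFs infected with HCMV-luciferase, MOI 1 PFU/cell, 72 h at 37C. Lysate luminescence read with OneGlo; data normalized against buffer-only and 10uM Salinomycin inhibitor controls.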
FMDV antiviral: foot and mouth disease virus antiviral activity; FMDV antiviral cell-based qHTS; Potency, µM (titrated, usually from 57.9 µM), hits mostly inhibitors; 1.2% of 410,000 active; AID 1159524; calls by dose curve; tested in HEK293T cells; note: read-out not given here; nearly all actives have a fitted effect of over 45% in size
MARV entry inh: inhibitors of Marburg virus binding or cell entry; Marburg virus pseudotyped entry inhibition, cell reporter; Potency, µM (doses to about 37.8 µM), actives largely listed as inhibitors; 1.8% of 300,000 active; calls by dose curve; tested in HEK293 cells
VACV mCherry inh: inhibitors of vaccinia virus infection (mCherry reporter signal); 0.63% of 310,000 active; AID 720579; Potency, µM (series often up to 36.5 µM), usual class: inhibitors; Vaccinia virus mCherry reporter infection, fluorescence; calls by dose curve; tested in A549 cells; note: nearly all actives have a fitted effect of over 35% in size
Vaccinia Venus: inhibitors of vaccinia virus (Venus reporter); Potency, µM (doses to about 36.5 µM), hits mostly inhibitors; AID 720580; Vaccinia virus Venus reporter expression, fluorescence; 0.46% of 330,000 active; calls by dose curve; tested in A549 cells; note: nearly all actives have a fitted effect of over 30% in size
Hits are given with their value; . = inactive; ? = inconclusive; / = no result given; + = active, no number; [ ] = another dose, or the depositor's remark.

SMILES | Lassa entry inh | HCMV antiviral | FMDV antiviral | MARV entry inh | VACV mCherry inh | Vaccinia Venus
Cn1nccc1C(=O)Nc1ccn(C23CC4CC(CC(C4)C2)C3)n1 | . | -81.3 | ? | ? | . | .
O=C1COc2ccc(C(=O)CSc3nc4ccccc4c(=O)n3-c3ccc(Cl)c(Cl)c3)cc2N1 | . | -80.8 | . | ? | . | .
COc1ccc(-c2nc3scc(CCNS(=O)(=O)c4c(C)cc(C)cc4C)n3n2)cc1OC | . | . | . | / | . | .
O=C(CSCc1cnn(-c2ccccc2)c1-n1cccc1)NCc1ccccc1F | . | -76 | . | . | . | .
COc1ccc2c(c1)c(CC(=O)OCC(=O)N(C)C)c(C)n2C(=O)c1ccc(Cl)cc1 | ? | . | . | 25µM | . | .
Cc1ccc(S(=O)(=O)N/N=C\c2ccc([N+](=O)[O-])o2)cc1C | ? | . | . | . | . | .
CCn1c(SCC(=O)NCc2ccco2)nnc1-c1cccc(N(C)C)c1 | / | / | / | / | . | .
CN(C)c1ccc(C2C=C(c3ccc(Cl)cc3OC(F)F)Nc3ncnn32)cc1 (stereo unspecified) | 14.1µM | . | . | ? | / | ?
COc1ccc(-n2nc(C#N)c(Cl)cc2=O)cc1 | ? | -101 | 22µM | 3.2µM | 11µM | 10µM
CN(C)c1ccc(C(=S)Nc2ccccc2)cc1 | ? | -65 | . | 14µM | ? | .
Nc1nonc1-n1nnc(C(=O)N/N=C/c2cccc(Cl)c2)c1-c1ccc2c(c1)OCO2 | . | + | . | . | . | .
CC[N+]1(CC(=O)c2cccs2)CCCCC1 | / | / | / | / | . | .
CCN(CC)Cc1ccc(NC(=O)c2sc3cc(Cl)ccc3c2Cl)cc1 | ? | -104 | ? | ? | ? | ?
CCCc1nnc(NC(=O)c2nc(S(=O)(=O)Cc3cccc(C)c3)ncc2Cl)s1 | / | -101 | 28µM | / | / | /
CCC(C)NC(=O)C1CCN(S(=O)(=O)c2cccnc2)CC1 (stereo unspecified) | . | -75.9 | . | . | / | .
CCn1nnnc1Sc1nc(C)nc2scc(-c3ccccc3)c12 | / | / | / | / | . | .
O=C(NCc1nnc2n1CCN(Cc1ccnc3ccccc13)CC2)c1cccc(F)c1 | / | / | . | / | . | .
Oc1ccccc1-c1n[nH]c(-c2ccccc2O)n1 | ? | -96 | . | ? | 2.8µM | 4µM
Cc1csc2ncnc(N3CCN(S(=O)(=O)c4cccc(C(F)(F)F)c4)CC3)c12 | ? | -92 | ? | ? | . | .
COc1ccc2c(c1)[C@@H](NCc1nccs1)[C@H](C)[C@@H](c1ccccc1)N2C(=O)NC(C)C | / | . | / | / | / | /
C[n+]1ccnc2cc(Cl)ccc21 | / | / | / | / | 11µM | 2.2µM
Cc1ccc(NC(=S)c2nc3ccccc3[nH]2)c(C)c1 | ? | . | . | ? | ? | .
CN(C)S(=O)(=O)c1cccc(-c2cn3cc(Cl)ccc3n2)c1 | . | / | . | ? | / | /
O=C(ONC(=O)C1C2C=CC(C2)C1C(=O)NOC(=O)c1ccccc1)c1ccccc1 (stereo unspecified) | 7.9µM | . | . | 4µM | ? | .
CCN(CC)S(=O)(=O)c1ccc(O)c(NC(=O)c2cc(-c3cc(OC)c(OC)c(OC)c3)nc3ccccc23)c1 | ? | / | ? | 10µM | . | .
SMILES | Lassa entry inh | HCMV antiviral | FMDV antiviral | MARV entry inh | VACV mCherry inh | Vaccinia Venus
Cc1ccc(CSc2nc3ccccc3c(=O)n2C)cc1 | . | -65 | ? | ? | . | .
CC(=O)Nc1cc(-c2ccc(C(=O)NC3CC3)cc2)cn2c(-c3cccc(C(C)=O)c3)cnc12 | / | . | ? | / | . | .
COc1ccccc1N1CCN(c2cc(C)nc3nc(-c4ccc(Cl)cc4)nn23)CC1 | . | . | . | . | . | .
COc1ccccc1CNC(=O)c1cc(S(=O)(=O)N2CCCCCC2)cn1C | . | . | . | / | . | .
CCN(C(=O)c1nn(-c2ccc(C)cc2)c(=O)c2c1c1ccccc1n2C)c1ccc(F)cc1 | . | . | . | . | . | .
CCN(CC(=O)NCc1cccs1)C(=O)CCOc1ccccc1C | . | -97 | . | . | . | .
C/C(=N\Nc1cc(N2CCOCC2)nc(C)n1)c1ccc(F)cc1 | ? | . | . | 2.8µM | . | .
C=C1C=C(C(F)(F)F)n2ncc(C(=O)NCc3ccc(F)cc3)c2N1 | / | / | / | / | . | .
Nc1nonc1-n1nnc(C(=O)N/N=C/c2ccc3c(c2)OCO3)c1-c1ccccc1 | / | -70 | . | . | . | .
COC(=O)c1ccc(NC(=O)CC2C(=O)N(c3ccc(F)cc3)C(=O)N2Cc2ccc(OC)cc2)cc1 (stereo unspecified) | . | . | . | / | . | .
COc1ccccc1N1CCN(C(=O)CCCn2c(=S)[nH]c3ccccc3c2=O)CC1 | / | . | 25µM | / | ? | ?
CC(C)(C)c1ccc(-c2cc(C(=O)NNC(=O)Nc3ccccc3)c3ccccc3n2)cc1 | 5.6µM | . | ? | ? | . | ?
COC1(OC)C=CC(=O)C=C1NC(=O)c1ccccc1OC(C)=O | / | -78 | ? | / | / | /
C=CCN(c1ccccc1)S(=O)(=O)c1cccc(C(=O)Nc2ccncc2)c1 | ? | -75 | 22µM | ? | . | .
CCn1c(=O)cc(OCC(=O)N2CCN(c3ccc(C(C)=O)cc3)CC2)c2ccccc21 | . | . | . | . | . | .
O=C(c1ccc2c(c1)CCN2S(=O)(=O)c1ccccc1)N1CCN(c2ccc(F)cc2)CC1 | . | . | . | . | . | .
COC(=O)c1ccccc1NC(=O)CN1CCN(C23CC4CC(CC(C4)C2)C3)CC1 | ? | . | . | 5.8µM | . | .
Cc1ccc(/C=C2\CCC3=C2OC(N)=C(C#N)C3c2ccc(C)cc2)cc1 (stereo unspecified) | . | / | ? | . | . | .
O=C(CNC(=O)c1ccccc1F)OCc1cc(=O)n2nc(C3CC3)sc2n1 | . | . | . | / | . | .
Cc1ccc(NC(=O)NC2CCCCCCC2)cc1C | / | -84 | . | / | / | /
O=C(NCc1cccnc1)c1cc(Sc2ccc(F)cc2F)nc2ccccc12 | ? | -64 | ? | 11µM | . | .
O=C(NCc1ccc(F)cc1)c1ccccc1OCc1ccccc1 | ? | -63.4 | ? | ? | . | .
O=C(NCCn1ccc2ccccc21)c1cccc([N+](=O)[O-])c1 | . | -80 | . | . | . | .
COc1ccc(O[C@H]2C=C[C@@H](c3ccccc3)O[C@H]2COC(=O)CCC(C)=NOC[C@@H](O)COCc2ccco2)cc1 | . | / | / | . | / | /
COc1ccc(CN2CC(C(=O)NCc3cccc(OC)c3)CC2=O)cc1 (stereo unspecified) | . | -105 | . | . | .[1.46 µM] | .
SMILES | Lassa entry inh | HCMV antiviral | FMDV antiviral | MARV entry inh | VACV mCherry inh | Vaccinia Venus
Cc1ccc(C(C(=O)NC(C)(C)C)N(CC2CCCO2)C(=O)c2csnn2)cc1 (stereo unspecified) | . | . | . | . | . | .
C=CCn1c(C)cc(C(=O)COc2ccc(C)nc2[N+](=O)[O-])c1C | ? | -92.1 | ? | ? | . | .
COC(=O)c1ccccc1NC(=O)Cn1c(=O)n(-c2ccc(C)cc2)c(=O)c2ccccc21 | . | -62.0 | . | ? | ? | .
O=c1oc2c3c4c(cc2c2c1CCC2)OCCN4CCC3 | . | -68 | . | . | ? | ?
Cc1ccc(C)c(NC(=O)CN(C)C(=O)[C@@H](NC(=O)c2ccc(C(C)(C)C)cc2)C(C)C)c1 | ? | . | ? | ? | 28.2µM | 14.1µM
CCn1cc([N+](=O)[O-])c(C(=O)Nc2ccn(C34CC5CC(CC(C5)C3)C4)n2)n1 | . | . | . | ? | . | .
COc1ccc(CN2CCN(C(C)=O)CC2)cc1OC1CCN(C(=O)c2ccc3[nH]c(C)c(C)c3c2)CC1 | / | / | . | / | . | .
CCOc1ccc(N)c(SSc2cc(OCC)ccc2N)c1 | / | -98 | . | / | . | .
